Measurements taken from PubChem BioAssay (NCATS).
Inconclusive results are not listed. Active and inactive are the calls of the source. Unless noted, calls follow the shape of the dose curve; as a rule, active = well fitted curve in the direction sought with a large enough effect; inconclusive = small, poorly fitted or top-dose-only effect, or another doubt; inactive = no such curve, though single readings can be large; an effect the other way counts as inactive or inconclusive.

What was measured:
[1] = target: Cytochrome P450 1A2 (Homo sapiens) (UniProt P05177); assay: p450-cyp1a2 (AID 410; calls by dose curve; also: potency is read from the fitted curve at half-maximal effect)
Chain of Cytochrome P450 1A2 (Homo sapiens) (P05177 whole entry, looked up): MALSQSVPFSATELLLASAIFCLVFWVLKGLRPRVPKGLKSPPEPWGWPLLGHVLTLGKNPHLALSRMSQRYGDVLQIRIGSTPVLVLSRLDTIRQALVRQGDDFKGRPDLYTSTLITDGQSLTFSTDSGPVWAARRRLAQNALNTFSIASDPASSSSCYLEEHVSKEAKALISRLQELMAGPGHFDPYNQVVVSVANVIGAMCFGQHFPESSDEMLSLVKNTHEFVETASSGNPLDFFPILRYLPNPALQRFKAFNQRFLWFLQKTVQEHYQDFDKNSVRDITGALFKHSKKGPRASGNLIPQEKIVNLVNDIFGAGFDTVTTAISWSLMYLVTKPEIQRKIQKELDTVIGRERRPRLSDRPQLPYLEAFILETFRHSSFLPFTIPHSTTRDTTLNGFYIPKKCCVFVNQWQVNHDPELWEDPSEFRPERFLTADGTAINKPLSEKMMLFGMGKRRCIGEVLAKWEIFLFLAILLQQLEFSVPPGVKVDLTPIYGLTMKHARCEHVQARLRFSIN
How it was run: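 20nM CYP1A2, 100uM Luciferin-ME (=Km), 100mM KPO4; cpd 10 min RT; +NADPH regen, 60 min RT; stop/detect 20 min; luminescence. Normalized to furafylline 57 uM = full inhibition.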

[2] = target: Glucocorticoid receptor (Homo sapiens) (UniProt P04150); assay: GR-GFP Redistribution (AID 450;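 active = compounds whose dose series gives a full or clear partial fitted curve of increased nuclear translocation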; also: potency is read from the fitted curve at half-maximal effect); details: U2OS GR-GFP nuclear translocation, laser cytometry, 2 h
Chain of Glucocorticoid receptor (Homo sapiens) (P04150 whole entry, looked up, the tested form may be a part): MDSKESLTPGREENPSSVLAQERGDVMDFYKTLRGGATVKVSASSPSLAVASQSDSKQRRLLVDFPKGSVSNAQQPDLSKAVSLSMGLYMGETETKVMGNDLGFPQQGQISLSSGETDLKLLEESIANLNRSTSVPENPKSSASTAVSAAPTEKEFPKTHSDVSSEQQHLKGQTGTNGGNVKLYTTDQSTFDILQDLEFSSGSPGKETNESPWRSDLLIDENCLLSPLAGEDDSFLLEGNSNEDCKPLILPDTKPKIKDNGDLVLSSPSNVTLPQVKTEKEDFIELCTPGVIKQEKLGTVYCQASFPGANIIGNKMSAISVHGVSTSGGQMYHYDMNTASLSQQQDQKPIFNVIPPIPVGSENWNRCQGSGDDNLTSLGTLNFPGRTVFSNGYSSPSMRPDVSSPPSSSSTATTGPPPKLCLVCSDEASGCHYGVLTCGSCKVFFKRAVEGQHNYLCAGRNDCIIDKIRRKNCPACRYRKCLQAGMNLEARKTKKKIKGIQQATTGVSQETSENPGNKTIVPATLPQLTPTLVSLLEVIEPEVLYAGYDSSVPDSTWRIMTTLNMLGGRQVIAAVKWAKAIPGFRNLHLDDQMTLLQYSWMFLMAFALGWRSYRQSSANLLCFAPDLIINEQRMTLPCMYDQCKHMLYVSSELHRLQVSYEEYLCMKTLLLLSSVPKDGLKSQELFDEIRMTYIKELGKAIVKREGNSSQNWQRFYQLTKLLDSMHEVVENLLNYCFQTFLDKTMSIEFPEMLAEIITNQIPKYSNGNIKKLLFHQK

[3] = target: Glucocorticoid receptor (Homo sapiens) (UniProt P04150); assay: GR-EFC Redistribution (AID 451; calls by dose curve; also: potency is read from the fitted curve at half-maximal effect); details: CHO-K1 GR-EFC translocation, beta-gal luminescence, 2 h
How it was run: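 CHO-K1 cells expressing nuclear EA and GR-ED fragments of b-gal; compounds titrated up to 46 uM final, 2 h at 37 C. GR nuclear translocation read as complemented b-gal luminescence after 1 h RT detection.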

[4] = target: 3',5'-cyclic-AMP phosphodiesterase 4B (Homo sapiens) (UniProt Q07343); assay: qHTS Assay for Inhibitors of PDE-IV (AID 607; active = well fitted activation curve with a large enough effect in the main read-out, with a control signal flat, not every such curve was filed as active)
Chain of 3',5'-cyclic-AMP phosphodiesterase 4B (Homo sapiens) (Q07343 whole entry, looked up): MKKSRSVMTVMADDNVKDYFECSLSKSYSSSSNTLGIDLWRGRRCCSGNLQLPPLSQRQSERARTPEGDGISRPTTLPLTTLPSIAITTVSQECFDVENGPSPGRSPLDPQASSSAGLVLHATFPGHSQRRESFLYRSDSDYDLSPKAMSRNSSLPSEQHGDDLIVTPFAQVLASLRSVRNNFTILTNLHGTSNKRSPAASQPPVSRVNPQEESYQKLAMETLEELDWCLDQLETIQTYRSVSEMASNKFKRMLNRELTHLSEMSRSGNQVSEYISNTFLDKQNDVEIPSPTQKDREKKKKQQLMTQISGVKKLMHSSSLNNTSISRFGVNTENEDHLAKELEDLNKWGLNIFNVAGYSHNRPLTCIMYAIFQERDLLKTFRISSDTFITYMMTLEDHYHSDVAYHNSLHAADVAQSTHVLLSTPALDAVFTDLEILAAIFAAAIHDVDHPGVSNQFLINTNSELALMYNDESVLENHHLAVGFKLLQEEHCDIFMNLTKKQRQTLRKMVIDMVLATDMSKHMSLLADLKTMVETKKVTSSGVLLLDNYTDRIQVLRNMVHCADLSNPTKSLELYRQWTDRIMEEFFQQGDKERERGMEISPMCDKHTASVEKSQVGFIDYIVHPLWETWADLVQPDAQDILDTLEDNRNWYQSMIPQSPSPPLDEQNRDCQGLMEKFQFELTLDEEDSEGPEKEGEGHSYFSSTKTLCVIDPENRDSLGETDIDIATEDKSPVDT
How it was run: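 The readout is membrane depolarisation from a cAMP-sensing CNG channel, detected with a potential dye at ex 535/em 590. Cells were HEK293-derived (endogenous PDE-IV) at 1000 cells/well, titrated up to 22.9 uM final.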

[5] = target: Cytochrome P450 3A4 (Homo sapiens) (UniProt P08684); assay: qHTS Assay for Inhibitors and Substrates of Cytochrome P450 3A4 (AID 884); also: nearly all actives have a fitted effect of over 50% in size; also: potency is read from the fitted curve at half-maximal effect
Chain of Cytochrome P450 3A4 (Homo sapiens) (P08684 whole entry, looked up): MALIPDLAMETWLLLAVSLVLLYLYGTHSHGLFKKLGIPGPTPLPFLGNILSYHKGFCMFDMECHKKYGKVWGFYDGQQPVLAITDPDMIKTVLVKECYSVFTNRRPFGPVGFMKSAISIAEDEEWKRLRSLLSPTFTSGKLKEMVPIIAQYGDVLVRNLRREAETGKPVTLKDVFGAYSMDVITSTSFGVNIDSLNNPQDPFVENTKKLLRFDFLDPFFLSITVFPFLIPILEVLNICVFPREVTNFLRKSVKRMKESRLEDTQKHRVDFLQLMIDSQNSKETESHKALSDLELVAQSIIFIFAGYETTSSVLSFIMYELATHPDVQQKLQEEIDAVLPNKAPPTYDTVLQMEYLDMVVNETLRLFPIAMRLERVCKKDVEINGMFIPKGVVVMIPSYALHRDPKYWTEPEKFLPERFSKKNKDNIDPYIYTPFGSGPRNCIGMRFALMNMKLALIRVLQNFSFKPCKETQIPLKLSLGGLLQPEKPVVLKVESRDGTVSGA
How it was run: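 Luminescent readout of luciferin produced by CYP3A4 (20 nM) dealkylation of Luciferin-PPXE, 25 uM (its KM). NADPH-driven reaction ran 60 min at RT after 10 min compound preincubation; data scaled to 57 uM ketoconazole as 100% inhibition.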

[6] = target: Cytochrome P450 3A4 (Homo sapiens) (UniProt P08684); assay: qHTS Assay for Activators of Cytochrome P450 3A4 (AID 885); also: nearly all actives have a fitted effect of over 65% in size; also: potency is read from the fitted curve at half-maximal effect
How it was run: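 Activators are scored by enhanced luminescence from CYP3A4 conversion of luciferin-PPXE (25uM, equal to KM) to luciferin, after 60 min at RT with an NADPH-regenerating system.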

[7] = target: DNA dC->dU-editing enzyme APOBEC-3G (Homo sapiens) (UniProt Q9HC16); assay: qHTS for inhibitors of Vif-A3G interactions: Validation (AID 588379)
Chain of DNA dC->dU-editing enzyme APOBEC-3G (Homo sapiens) (Q9HC16 whole entry, looked up): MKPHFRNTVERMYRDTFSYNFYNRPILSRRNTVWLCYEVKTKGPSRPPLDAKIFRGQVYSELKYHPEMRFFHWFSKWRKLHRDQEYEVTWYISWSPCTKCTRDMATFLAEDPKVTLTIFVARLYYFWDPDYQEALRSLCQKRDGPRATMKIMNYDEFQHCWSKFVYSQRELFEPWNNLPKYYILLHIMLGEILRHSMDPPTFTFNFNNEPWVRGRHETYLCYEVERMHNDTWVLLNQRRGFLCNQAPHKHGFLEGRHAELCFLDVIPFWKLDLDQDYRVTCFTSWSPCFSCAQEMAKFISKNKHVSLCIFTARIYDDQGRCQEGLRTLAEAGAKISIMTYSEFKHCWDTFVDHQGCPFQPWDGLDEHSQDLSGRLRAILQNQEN
How it was run: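 Yellow fluorescence (Ex 488, Em 500-530) of Vif-coexpressing HeLa A3G-eYFP cells, scanned by Acumen cytometer, reports blocked A3G degradation. Cells plated at 700/well overnight at 37 deg C before compound addition, then a further overnight compound incubation at 37 deg C.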

[8] = test system: Zika virus NS2B-NS3 protease; assay: Primary screen GU AMC qHTS for Zika virus inhibitors (AID 1347154); also: nearly all actives have a fitted effect of over 70% in size
How it was run: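 Unlinked Zika NS2B hydrophilic domain–NS3 protease complex at 25 nM in 10 mM Tris-HCl pH 8.0, 0.01% Tween 20, with an AMC peptide substrate. Fluorescence change (340/450 nm) over 15 min at room temperature, normalized to controls, fitted to 4-parameter Hill.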

[9] = target: Mitogen-activated protein kinase 10 (Mus musculus) (UniProt Q61831); assay: JNK3 AlphaScreen Assay (AID 530; active = well fitted curve in either direction with a large enough effect, not every such curve was filed as active;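 also: kinase came from lysate of stimulated human HepG2 cells; signal reports phosphorylation of biotinylated GST-cJun 1-79 at Ser73 with 10 µM ATP; series mostly up to about 57 µM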)
How it was run: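 HepG2 lysate (IL-1b/TNFa pre-activated) + biotin-GST-cJun 1-79 + anti-pSer73 cJun; cpd titration, 15 min RT; ATP 10 uM start; Tris pH 7.6, MgCl2, DTT, vanadate; beads in EDTA buffer; AlphaScreen.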

[10] = target: Cytochrome P450 2D6 (Homo sapiens) (UniProt P10635); assay: qHTS Assay for Inhibitors and Substrates of Cytochrome P450 2D6 (AID 891); also: potency is read from the fitted curve at half-maximal effect; nearly all actives have a fitted effect of over 60% in size
Chain of Cytochrome P450 2D6 (Homo sapiens) (P10635 whole entry, looked up): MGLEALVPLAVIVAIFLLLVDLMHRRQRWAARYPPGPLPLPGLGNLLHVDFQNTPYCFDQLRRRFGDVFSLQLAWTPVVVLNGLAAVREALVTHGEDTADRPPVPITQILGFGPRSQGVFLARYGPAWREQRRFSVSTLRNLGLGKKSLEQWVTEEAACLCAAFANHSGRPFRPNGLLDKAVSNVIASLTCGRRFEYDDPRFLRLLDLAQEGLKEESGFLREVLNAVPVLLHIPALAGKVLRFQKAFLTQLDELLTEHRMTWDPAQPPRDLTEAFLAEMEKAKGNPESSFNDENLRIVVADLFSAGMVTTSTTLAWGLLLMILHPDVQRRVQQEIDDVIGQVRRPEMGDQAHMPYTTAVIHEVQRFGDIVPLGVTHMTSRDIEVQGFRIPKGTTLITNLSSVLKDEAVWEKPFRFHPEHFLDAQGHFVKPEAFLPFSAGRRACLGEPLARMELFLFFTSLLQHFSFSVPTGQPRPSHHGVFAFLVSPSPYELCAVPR
How it was run: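 Luminescent read-out of luciferin formed by 5 nM human CYP2D6 demethylating 30 uM Luciferin-ME EGE (Km level) over 60 min at room temperature after NADPH regeneration addition. Data normalized to full inhibition by 1.43 uM quinidine.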

[11] = target: Ubiquitin carboxyl-terminal hydrolase 1 (Homo sapiens) (UniProt O94782); assay: Inhibitors of USP1/UAF1: Pilot qHTS (AID 504865); also: nearly all actives have a fitted effect of over 35% in size; also: potency is read from the fitted curve at half-maximal effect
Chain of Ubiquitin carboxyl-terminal hydrolase 1 (Homo sapiens) (O94782 whole entry, looked up): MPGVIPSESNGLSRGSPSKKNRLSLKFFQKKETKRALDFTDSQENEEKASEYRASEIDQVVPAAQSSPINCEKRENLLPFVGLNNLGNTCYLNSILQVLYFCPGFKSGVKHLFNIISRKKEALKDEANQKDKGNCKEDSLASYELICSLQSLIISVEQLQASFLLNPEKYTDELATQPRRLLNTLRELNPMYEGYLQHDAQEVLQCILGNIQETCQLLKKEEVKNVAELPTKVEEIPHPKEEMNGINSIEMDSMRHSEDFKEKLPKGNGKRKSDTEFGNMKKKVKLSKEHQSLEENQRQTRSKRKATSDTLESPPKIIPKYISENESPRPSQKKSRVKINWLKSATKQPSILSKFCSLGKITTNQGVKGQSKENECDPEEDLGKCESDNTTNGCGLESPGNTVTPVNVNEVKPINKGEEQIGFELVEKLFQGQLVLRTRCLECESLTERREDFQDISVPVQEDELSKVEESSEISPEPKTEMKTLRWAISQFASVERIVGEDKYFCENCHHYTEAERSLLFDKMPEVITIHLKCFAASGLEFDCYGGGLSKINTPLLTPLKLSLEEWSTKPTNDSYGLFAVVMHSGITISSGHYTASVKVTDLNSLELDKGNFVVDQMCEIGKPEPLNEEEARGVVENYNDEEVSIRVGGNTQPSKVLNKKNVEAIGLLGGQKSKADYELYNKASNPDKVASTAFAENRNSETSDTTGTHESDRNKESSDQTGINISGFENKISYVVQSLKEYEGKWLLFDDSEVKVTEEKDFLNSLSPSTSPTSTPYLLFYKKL
How it was run: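 Deubiquitinase activity followed as kinetic rhodamine fluorescence release from 150 nM Ub-Rho. 1 nM USP1/UAF1 with compound, after 15 min room-temperature preincubation, in HEPES pH 7.8 buffer containing TCEP, EDTA, BSA and Tween-20.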

[12] = target: Cytochrome P450 2C9 (Homo sapiens) (UniProt P11712); assay: qHTS Assay for Inhibitors and Substrates of Cytochrome P450 2C9 (AID 883); also: potency is read from the fitted curve at half-maximal effect; nearly all actives have a fitted effect of over 60% in size
How it was run: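 Human CYP2C9 (10nM) with Luciferin-H at 100uM (its KM) in 25mM KPO4; compound preincubated 10 min at 37C, then NADPH regeneration for 60 min at 37C. Luciferin read by luminescence after detection reagent; normalized to 57uM sulphaphenazole as full inhibition.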

[13] = target: Cytochrome P450 2C19 (Homo sapiens) (UniProt P33261); assay: qHTS Assay for Inhibitors and Substrates of Cytochrome P450 2C19 (AID 899); also: potency is read from the fitted curve at half-maximal effect; nearly all actives have a fitted effect of over 60% in size
Chain of Cytochrome P450 2C19 (Homo sapiens) (P33261 whole entry, looked up): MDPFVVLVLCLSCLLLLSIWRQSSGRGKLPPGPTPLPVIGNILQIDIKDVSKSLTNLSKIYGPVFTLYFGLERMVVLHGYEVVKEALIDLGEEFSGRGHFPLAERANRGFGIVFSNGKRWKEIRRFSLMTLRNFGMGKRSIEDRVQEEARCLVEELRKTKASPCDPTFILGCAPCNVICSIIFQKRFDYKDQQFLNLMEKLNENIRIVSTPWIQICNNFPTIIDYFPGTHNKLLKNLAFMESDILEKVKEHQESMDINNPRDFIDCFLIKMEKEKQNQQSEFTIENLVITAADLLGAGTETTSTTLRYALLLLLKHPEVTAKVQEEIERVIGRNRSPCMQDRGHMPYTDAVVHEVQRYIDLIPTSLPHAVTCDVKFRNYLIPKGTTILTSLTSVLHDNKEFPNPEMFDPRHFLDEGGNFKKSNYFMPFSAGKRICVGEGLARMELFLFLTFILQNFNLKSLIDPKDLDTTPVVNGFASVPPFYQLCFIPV
How it was run: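 5 nM human CYP2C19 with 10uM Luciferin-H EGE (at KM) in 50mM KPO4, compound preincubated 10 min at 37C, then NADPH regeneration for 60 min at 37C. Luciferin read by luminescence after detection reagent; normalized to 57uM ketoconazole as full inhibition.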

[14] = target: Guanine nucleotide-binding protein G(i) subunit alpha-1 (Homo sapiens) (UniProt P63096); assay: qHTS Assay for Inhibitors of RGS12 GoLoco Motif Activity (Green Fluorophore) (AID 879);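 also: negative values mean loss of peptide binding seen as reduced polarization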
How it was run: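 A drop in FITC polarization marked displacement of the FITC-tagged RGS12 GoLoco peptide (10 nM) from Gαi1 (50 nM). Compounds were incubated 10 min at room temperature in Tris pH 7.5 buffer containing 150 mM NaCl, 0.1 mM GDP and 0.05% NP40; unlabeled peptide titration served as control.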

[15] = qHTS Assay for Identification of Small Molecule Antagonists for NFkB Signaling Pathway (AID 895; active = well fitted inhibition curve with a large enough effect in the signal ratio, with a control signal flat, not every such curve was filed as active; the % refers to the signal ratio)
How it was run: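 ME-180 NFkB-bla cells (beta-lactamase under NFkB response element), plated overnight, treated with compound then 10 pM TNF alpha (about EC50) for 5 hrs at 37 C. LiveBLAzer FRET read at 460/530 nm emission, 405 nm excitation.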

[16] = qHTS Assay for Identification of Small Molecule Antagonists for Thrombopoietin (TPO) Signaling Pathway (AID 918); details: TPO-dependent cell signaling reporter, antagonist mode; also: potency is read from the fitted curve at half-maximal effect; nearly all actives have a fitted effect of over 60% in size
How it was run: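 Luminescence read-out: GPIIb-promoter luciferase in Ba/F3 cells carrying human TPO receptor. Compounds added with 26 pM TPO (EC50), 24 hrs, 37 C, 5% CO2; cells deprived of IL-3 overnight beforehand. Inhibition of signal scored.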

[17] = target: Muscarinic acetylcholine receptor M1 (Rattus norvegicus) (UniProt P08482); assay: qHTS Assay for Antagonists of Acetylcholine Muscarinic M1 Receptor: Kinetic Measurement of Intracellular Calcium Response (AID 943);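 also: Fluo-4 calcium signal as peak divided by basal fluorescence over 4 min; series mostly up to about 35 µM; nearly all actives have a fitted effect of over 75% in size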
How it was run: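 Read-out: peak over basal Fluo-4 fluorescence, kinetic at 1 Hz for 4 min after EC80 carbachol (100 nM final). Rat M1-CHO cells, dye loaded 1 h at 37C, compound added 10 min before agonist.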

[18] = target: Pyruvate kinase (Leishmania mexicana) (UniProt Q27686); assay: qHTS Validation Assay for Inhibitors of Leishmania Mexicana Pyruvate Kinase (AID 945)
How it was run: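 Read-out: luminescence from PKLight stop/detection reagent, data normalized to DMSO. Reaction: 0.2 nM E451W LmPYK, 0.5 mM PEP, 0.1 mM ADP, pH 7.2, 1 h room temperature.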

[19] = target: Pyruvate kinase PKM (Homo sapiens) (UniProt P14618); assay: qHTS Assay for Activators of Human Muscle Pyruvate Kinase (AID 954; active = well fitted curve in the direction sought with a large enough effect, not every such curve was filed as active)
How it was run: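 PKM2, human, >95% pure, 0.1 nM; PEP 0.5 mM (Km), ADP 0.1 mM; 50 mM imidazole pH 7.2, 50 mM KCl, 0.01% Tween 20, 0.05% BSA; 1 h RT; luciferase luminescence readout.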

[20] = target: alpha-glucosidase (Oryza sativa, rice) (UniProt Q653V4); assay: Counterscreen for Glucocerebrosidase Inhibitors: qHTS Assay for Rice alpha-Glucosidase at pH 5.0 (AID 997)
How it was run: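 Endpoint fluorogenic assay at pH 5.0: compounds (0.7 nM to 77 uM) titrated against 4 nM rice enzyme and 400 uM 4-MU-alpha-glucoside for 20 min at room temperature; NaOH/glycine stop, read ex 365/em 440 nm, Hill-fitted AC50.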

[21] = Confirmatory screen GU Rhodamine qHTS for Zika virus inhibitors qHTS (AID 1347157); also: potency is read from the fitted curve at half-maximal effect; nearly all actives have a fitted effect of over 70% in size
How it was run: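 Noncovalent NS2B hydrophilic domain/NS3 protease complex (25 nM final) in 10 mM Tris-HCl pH 8.0, 0.01% Tween 20, preincubated 15 min with compounds (up to 114 microM), then 1.5 microM Rhodamine110 substrate. Fluorescence change over 15 min fitted to 4-parameter Hill.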

[22] = ZIKV-mCherry secondary qHTS for Zika virus inhibitors (AID 1347158); also: top concentration of the series differs between compounds
How it was run: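 Read-out is percent infection: mCherry-positive Vero cells (nuclear-proximal intensity >450 RFU, 3 SD above negative controls) counted by high-content imaging of Hoechst-stained, PFA-fixed wells after 48-72 h with ZIKV-mCherry at MOI 1 and compound.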

[23] = Confirmatory screen NINDS Rhodamine qHTS for Zika virus inhibitors (AID 1347161)
How it was run: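 Enzyme (25 nM, linked NS2B-NS3) was preincubated 15 min with compound in 10 mM Tris-HCl pH 8.0, 0.01% Tween 20. Rhodamine110 substrate (1.5 microM) was then added and fluorescence read at start and after 15 min.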

[24] = test system: Zika virus NS2B-NS3 protease (linked); assay: 384 well plate NINDS AMC confirmatory qHTS for Zika virus inhibitors (AID 1347163); also: potency is read from the fitted curve at half-maximal effect; nearly all actives have a fitted effect of over 50% in size
How it was run: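 Enzyme (5, 30 or 60 nM final) first met test compounds for ~15 min. The AMC-tagged peptide Ac-VKTGKR-AMC followed at 30 microM. Fluorescence was then recorded at 25 min and scaled against no-enzyme and no-inhibitor wells.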

[25] = test system: Zika virus NS2B-NS3 protease (linked construct); assay: 384 well plate NINDS Rhodamine confirmatory qHTS for Zika virus inhibitors (AID 1347164);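 also: fluorescence from protease cleavage of Ac-LKRR-rhodamine 110 substrate; potency is read from the fitted curve at half-maximal effect; nearly all actives have a fitted effect of over 65% in size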
How it was run: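 Fluorescence at 485/538 nm was measured 25 minutes after adding 10 microM Ac-LKRR-Rd substrate, in the dark at room temperature. The protease (5, 30 or 60 nM final) had been preincubated ~15 minutes with compound; aprotinin as control.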

[26] = Tertiary RLuc qRT-PCR qHTS assay for Zika virus inhibitors (AID 1347169); also: top concentration of the series differs between compounds; nearly all actives have a fitted effect of over 55% in size
How it was run: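 Orthogonal cell-based readout: luminescence measured 1-1.5 hrs after adding live-cell Renilla substrate to Vero cells that had been infected with ZIKV-RLuc (MOI 1-2) post-compound, incubated 48-72 hrs at 37 degrees C.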

Measured: Potency

COc1ccc(OC)c2c(=S)c3ccccc3[nH]c12
inactive: [2] > 46 µM | [3] > 46 µM | [4] | [6] | [7] | [8]
active: [1] 0.0631 µM | [5] 7.94 µM

N[C@H](C(=O)O)[C@H](OCc1ccccc1)C(=O)O
inactive: [2] > 46 µM | [3] > 46 µM | [9] | [4] | [11] | [7] | [8]
active: [10] 7.94 µM

CCCCCN=c1ccn(Cc2ccccc2)c2ccccc12
inactive: [2] > 46 µM | [3] > 46 µM | [6] | [7] | [8]
active: [1] 25.1 µM | [12] 0.316 µM | [13] 0.251 µM

Cc1c(C2CCN(CCc3ccccc3)CC2)noc1-c1ccc(Cl)cc1
active: [6] 15.8 µM
inactive: [2] > 46 µM | [3] > 46 µM | [9] | [5] | [11] | [7] | [8]

COc1cc(OC)c(C(=O)CCCCN2CCC3(CC2)NC(=O)NC3=O)cc1NS(=O)(=O)c1ccc(C(F)(F)F)cc1
inactive: [1] | [2] > 46 µM | [3] > 46 µM | [4] | [6] | [7] | [8]

CCCCCCCCCCCCC/C=C\[C@@H](O)[C@@H](N)CO
inactive: [3] > 46 µM | [4] | [14] | [5] | [15] | [17] | [18] | [19] | [20] | [7] | [8]
active: [1] 15.8 µM | [16] 10 µM | [11] 50.1 µM

CCCCCCCCCCCCCCCCCCc1ccc(C(=O)/C=C\C(=O)O)cc1
inactive: [2] > 46 µM | [3] > 46 µM | [9] | [7] | [8]

Cc1ccc(S(=O)(=O)NCc2ccccc2)cc1
active: [1] 0.501 µM
inactive: [2] > 46 µM | [3] > 46 µM | [4] | [6] | [7] | [8]

O=C(Nc1cccc(C(=O)OCc2cc(=O)n3nc(C4CC4)sc3n2)c1)c1cccc(Cl)c1
inactive: [22]
active: [21] 56.2 µM

OCCNCCCOc1cccc(Cl)c1Cl
inactive: [2] > 46 µM | [9] | [6] | [11] | [7] | [8]
active: [10] 0.158 µM | [13] 3.98 µM

Cc1c(C(=O)NN2CCCCC2)nn(-c2ccc(Cl)cc2Cl)c1-c1ccc(I)cc1
inactive: [11] | [7] | [8]

CC(C)(C)c1ccc(S(=O)(=O)c2cnc(SCC(=O)Nc3ccc4c(c3)OCCO4)[nH]c2=O)cc1
active: [21] 7.08 µM | [23] 6.31 µM | [24] 316 µM | [25] 31.6 µM
inactive: [22] | [26]
